The antibiotic and cytotoxicity screens of Wong et al. (2023)
Hit rate of the full screen: of about 39,000 compounds, about 3,300 (8.5%) were called active. The list comes from a sample in which actives are over-represented; it also holds similar structures and randomly drawn compounds.

Test system: HepG2
Assay: cytotoxicity call (relative viability < 0.9)
Settings: 10 µM

Row | SMILES | cytotoxicity call
1 | COCC#Cc1ccc2c(c1)O[C@H](CN(C)S(=O)(=O)c1cccc(OC)c1)[C@H](C)CN([C@H](C)CO)S2(=O)=O | inactive
2 | C(=N\c1ccccc1)/c1ccccc1 | inactive
3 | C[C@H]1CN([C@@H](C)CO)C(=O)c2cc(NC(=O)Nc3ccc(C(F)(F)F)cc3)ccc2O[C@H]1CN(C)C(=O)Nc1ccc(F)cc1 | inactive
4 | O=C(C[C@@H]1C[C@@H]2c3cc(NS(=O)(=O)c4ccccc4)ccc3O[C@@H]2[C@@H](CO)O1)NC1CCCCC1 | inactive
5 | CC1(C)C=Cc2cc3ccc(=O)oc3cc2O1 | inactive
6 | CCS(=O)(=O)Nc1ccc2c(c1)C(=O)N(C)C[C@H](OC)[C@@H](C)CN(Cc1ccccn1)[C@H](C)CO2 | inactive
7 | O=C(O)c1cc(=O)c2ccccc2o1 | inactive
8 | COc1ccc(S(=O)(=O)Nc2ccc3c(c2)C(=O)N([C@@H](C)CO)C[C@H](C)[C@@H](CN(C)C(=O)Nc2ccc(C(F)(F)F)cc2)OCCCC[C@H](C)O3)cc1 | active
9 | C[C@@H]1CCCCO[C@@H](CN(C)S(=O)(=O)c2cccs2)[C@H](C)CN([C@H](C)CO)C(=O)c2cc(NS(=O)(=O)c3cn(C)cn3)ccc2O1 | inactive
10 | CC(=O)NCC(=O)N1CCC2(CC1)C(=O)N(CC1CC1)CCN2C | inactive
11 | C[C@@H]1CN([C@H](C)CO)C(=O)c2cccc(NC(=O)C3CCOCC3)c2O[C@H]1CN(C)Cc1ccc(C(=O)O)cc1 | inactive
12 | C[C@@H]1CN([C@@H](C)CO)S(=O)(=O)c2ccc(C#CC(C)(C)O)cc2O[C@H]1CN(C)C(=O)CN(C)C | inactive
13 | C[C@@H]1CN([C@H](C)CO)S(=O)(=O)c2ccc(-c3cccc(C#N)c3)cc2O[C@H]1CN(C)C(=O)c1cccnc1 | inactive
14 | C[C@H]1CCCCO[C@H](CN(C)C(=O)NC2CCCCC2)[C@@H](C)CN([C@@H](C)CO)C(=O)c2cc(NS(=O)(=O)c3ccccc3)ccc2O1 | inactive
15 | Cl.Nc1ccn(C2OC(CO)C(O)C2(F)F)c(=O)n1 (stereo not drawn) | active
16 | Cc1ccc(S(=O)(=O)N(C)C[C@H]2Oc3ccc(NC(=O)NC(C)C)cc3C(=O)N([C@@H](C)CO)C[C@H]2C)cc1 | inactive
17 | COc1ccc([C@@H]([C@H](Cc2ccccc2)OC(C)=O)N2C[C@@H](OC(C)=O)[C@@H]3[C@H]([C@@H]2Cc2ccccc2)N(C)O[C@H]3c2ccccc2)cc1 | inactive
18 | C[C@@H]1CCCCO[C@@H](CN(C)Cc2ccc(C(F)(F)F)cc2)[C@@H](C)CN([C@H](C)CO)C(=O)c2cc(NS(=O)(=O)c3ccc(F)cc3)ccc2O1 | active
19 | CC(C)(C)OC(=O)N1CCNC(=O)C1 | inactive
20 | O=C(C[C@@H]1CC[C@H]2[C@@H](COC[C@@H](O)CN2Cc2cc(F)ccc2F)O1)N[C@@H]1CCN(Cc2ccccc2)C1 | inactive
21 | Cc1cccc(S(=O)(=O)N2C[C@H](O)COC[C@@H]3O[C@H](CC(=O)NCCCN4CCOCC4)CC[C@H]32)c1 | inactive

Row | SMILES | cytotoxicity call
22 | C[C@@H]1CN([C@H](C)CO)C(=O)c2cc(NS(=O)(=O)c3ccccc3)ccc2O[C@H]1CN(C)Cc1ccc(-c2ccccc2)cc1 | inactive
23 | COc1ccc(CN(C)C[C@@H]2Oc3ccc(NC(=O)CCCCCC(=O)Nc4ccccc4N)cc3CC(=O)N([C@H](C)CO)C[C@@H]2C)cc1 | inactive
24 | CCCOc1ccnc2c1c(=O)n(C)c(=O)n2C | inactive
25 | C[C@@]1(c2ccc3c(c2)OCCO3)NC(=O)NC1=O | inactive
26 | NCc1ccc(C(N)=O)cc1 | inactive
27 | C[C@H](CO)N1C[C@H](C)[C@H](CN(C)S(C)(=O)=O)Oc2ncc(Br)cc2C1=O | inactive
28 | Cc1noc(C)c1NC(=O)Nc1ccc2c(c1)C(=O)N([C@@H](C)CO)C[C@H](C)[C@H](CN(C)S(=O)(=O)c1ccc(F)cc1)OCCCC[C@H](C)O2 | inactive
29 | CCCN(C)C[C@H]1OCCCC[C@H](C)Oc2ccc(NS(=O)(=O)c3ccc(Cl)cc3)cc2C(=O)N([C@@H](C)CO)C[C@H]1C | inactive
30 | CN1C(=O)/C(=C(/C#N)C(N)=O)c2ccccc21 | inactive
31 | C[C@@H]1CN([C@H](C)CO)S(=O)(=O)c2ccc(C#CCN(C)C)cc2O[C@H]1CN(C)S(=O)(=O)c1cccc(F)c1 | inactive
32 | C[C@@H]1CN([C@H](C)CO)C(=O)c2cc(NC(=O)Nc3ccc(C(F)(F)F)cc3)ccc2O[C@@H](C)CCCCO[C@H]1CN(C)Cc1ccc(C(F)(F)F)cc1 | active
33 | CN1CCC(=C2c3ccccc3CC(=O)c3sccc32)CC1.O=C(O)C=CC(=O)O | inactive
34 | C[C@@H]1CCCCO[C@@H](CN(C)S(=O)(=O)c2ccc(F)cc2)[C@@H](C)CN([C@@H](C)CO)C(=O)c2cc(NC(=O)c3ccccc3)ccc2O1 | inactive
35 | O=C(O)c1ccc(N[C@@H]2O[C@H](CO)[C@@H](O)[C@H](O)[C@H]2O)cc1 | inactive
36 | CCO[C@@H]1OC(C(=O)N2CCN(Cc3ccccc3)CC2)=C[C@H](c2cn(C(C)=O)c3ccccc23)[C@H]1CCCOC(=O)NCCCCCC(=O)NO | inactive
37 | O=C(NCCN1CCOCC1)[C@]1(CCS(=O)(=O)c2ccccc2)N=C(c2ccc(OCCCO)cc2)O[C@@H]1c1ccccc1 | inactive
38 | COc1ccc2c(c1)c(-c1ccccc1)nn2-c1ccc(C)cc1 | inactive
39 | C[C@H]1CN([C@@H](C)CO)C(=O)c2cc(NC(=O)Cc3cn(C)c4ccccc34)ccc2O[C@@H]1CN(C)Cc1ccc(Oc2ccccc2)cc1 | active
40 | C[C@@H]1CN([C@H](C)CO)C(=O)Cc2cc(NC(=O)Nc3ccc4c(c3)OCO4)ccc2O[C@H]1CN(C)Cc1ccc(C(F)(F)F)cc1 | active
41 | C[C@@H]1CN([C@H](C)CO)C(=O)c2ccccc2-c2ccccc2CO[C@H]1CN(C)C(=O)Nc1cccc(Cl)c1Cl | inactive
42 | C[C@H](NC(=O)C[C@H]1C[C@@H]2c3cc(NC(=O)Nc4ccc(C(F)(F)F)cc4)ccc3O[C@@H]2[C@H](CO)O1)c1ccccc1 | inactive

Row | SMILES | cytotoxicity call
43 | C[C@@H]1CN([C@H](C)CO)C(=O)c2cc(NC(=O)Nc3ccccc3)ccc2O[C@@H](C)CCCCO[C@@H]1CN(C)Cc1ccc(C(=O)O)cc1 | inactive
44 | C[C@@H]1CCCCO[C@H](CN(C)Cc2ccccc2)[C@@H](C)CN([C@H](C)CO)C(=O)c2cc(NC(=O)Nc3cccc4ccccc34)ccc2O1 | inactive
45 | Cc1ccc(S(=O)(=O)Nc2ccc3c(c2)CC(=O)N([C@@H](C)CO)C[C@H](C)[C@@H](CN(C)Cc2ccc(Oc4ccccc4)cc2)O3)cc1 | active
46 | O=C(c1ccc(S(=O)(=O)N2CCCCCC2)cc1)N(Cc1cccnc1)c1nc2c(F)cc(F)cc2s1 | inactive
47 | C[C@H]1CN([C@@H](C)CO)C(=O)Cc2cc(NC(=O)Nc3cccc4ccccc34)ccc2O[C@H]1CN(C)Cc1ccc(C(=O)O)cc1 | inactive
48 | C[C@@H]1CCCCO[C@@H](CN(C)C(=O)Nc2ccccc2)[C@@H](C)CN([C@@H](C)CO)C(=O)c2cc(NC(=O)Nc3ccccc3)ccc2O1 | inactive
49 | O=[N+]([O-])c1ncn(Cc2ccccn2)n1 | inactive
50 | COCC(=O)N1C[C@H](C)[C@@H](OC)CN(C)C(=O)c2cc(NC(=O)c3ccc(F)cc3)ccc2OC[C@@H]1C | inactive
51 | Cc1ccc(S(=O)(=O)Nc2cccc3c2O[C@H](CN(C)C(=O)Nc2cccc4ccccc24)[C@H](C)CN([C@H](C)CO)C3=O)cc1 | inactive
52 | C[C@@H]1CCCCO[C@H](CN(C)Cc2ccc3c(c2)OCO3)[C@H](C)CN([C@H](C)CO)C(=O)c2cc(NC(=O)Nc3ccc(F)cc3)ccc2O1 | inactive
53 | COc1ccc(S(=O)(=O)Nc2ccc3c(c2)C(=O)N([C@@H](C)CO)C[C@H](C)[C@H](CN(C)CC2CCCCC2)OCCCC[C@@H](C)O3)cc1 | inactive
54 | Nc1cc(=O)nc(N)[nH]1 | inactive
55 | Cc1cc(C(=O)N2CCCC[C@@H]2CCOc2cccc(CN(C)Cc3cccc4cccnc34)c2)c(=O)[nH]c1C | inactive
56 | C[C@@H]1CN([C@H](C)CO)C(=O)Cc2cc(NC(=O)Cc3cn(C)c4ccccc34)ccc2O[C@@H]1CN(C)Cc1ccc(C(=O)Nc2ccccc2N)cc1 | inactive
57 | C[C@@H]1CCCCO[C@H](CN(C)S(=O)(=O)c2ccc(Cl)cc2)[C@@H](C)CN([C@@H](C)CO)C(=O)c2cc(NC(=O)C3CCCCC3)ccc2O1 | inactive
58 | C[C@@H]1CCCCO[C@@H](CN(C)C(=O)c2ccncc2)[C@H](C)CN([C@@H](C)CO)C(=O)c2cc(NS(=O)(=O)c3ccc(Cl)cc3)ccc2O1 | inactive
59 | Nc1ncn(C(=O)c2ccccc2)n1 | inactive
60 | C=CCN1C(=O)[C@@]2(O[C@@H](CCO)[C@H]([Si](C)(C)c3ccc(OC)cc3)[C@H]2C)c2cc(NC(=O)[C@H](C)O)ccc21 | inactive
61 | CC(NCCC(c1ccccc1)c1ccccc1)c1ccccc1.Cl (stereo not drawn) | active
62 | COc1ccccc1[C@@H](NC(=O)C1CCN(CCc2ccc(Br)cc2)CC1)c1ccccn1 | inactive
63 | CC(C)NC(=O)N(C)C[C@@H]1Oc2c(NC(=O)Nc3ccc4c(c3)OCO4)cccc2C(=O)N([C@@H](C)CO)C[C@H]1C | active
